From ChEMBL document CHEMBL1201862, “PubChem BioAssay data set” (2004)
The whole screen tested about 300,000 compounds, of which about 3,700 (1.2%) were called active. Inconclusive results (about 20%) are left out. The rule behind the calls is not given here. Shown is part of a subset that was picked to be rich in actives.

These molecules were tested on HEK293 (assay: qHTS for Inhibitors of binding or entry into cells for Lassa Virus. [Related pubchem assays (depositor defined):AID463114, AID540249]). Settings: read-out: Potency.
Assay type: functional, Homo sapiens
With `C[C@@H]1O[C@@H](O[C@H]2C[C@@H](O)[C@]3(CO)[C@H]4[C@H](O)C[C@]5(C)[C@@H]([C@@H]6COC(=O)C6)CC[C@]5(O)[C@@H]4CC[C@]3(O)C2)[C@H](O)[C@H](O)[C@H]1O` [DIHYDROOUABAIN] the AC50 was 1.58 µM (active).
